Assay results taken from PubChem BioAssay AID1159569 (Broad Institute, 2015).
Potency and affinity values are given separately. Inconclusive results are not listed. Entries that show only a call come without a potency. The source made the active and inactive calls. No rule for the calls is given here.

Assay: toxicity to human HepG2 hepatoma cells – cell-based, plate reader, dry powder samples, cytotoxicity control, dose response (AID 1159569)
Settings: HepG2 cytotoxicity counterscreen; series mostly up to 50 µM

Row | Compound | outcome
1 | COc1ccc2c3c([nH]c2c1)[C@H](CO)N(C(=O)C1CCOCC1)CC31CCN(Cc2nccs2)CC1 | inactive
2 | COc1ccc(NC(=O)N2CCC3(CC2)CN(C(=O)C2CCC2)[C@H](CO)c2c3c3ccc(OC)cc3n2C)cc1 | inactive
3 | C[C@H](CO)N1C[C@H](C)[C@@H](CN(C)C(=O)Nc2cccc3ccccc23)Oc2ccc(NC(=O)Nc3ccc(C(F)(F)F)cc3)cc2C1=O | inactive
4 | COc1ccccc1S(=O)(=O)N(C)C[C@H]1OCc2ccccc2-c2c(n(C)c3ccccc23)C(=O)N([C@@H](C)CO)C[C@@H]1C | inactive
5 | COc1ccc(NC(=O)N(C)C[C@@H]2Oc3c(NC(=O)c4nc5ccccc5s4)cccc3C(=O)N([C@@H](C)CO)C[C@H]2C)cc1 | inactive
6 | COc1ccc(C#Cc2ccc3c(c2)O[C@H](CN(C)S(=O)(=O)c2ccccc2F)[C@@H](C)CN([C@H](C)CO)S3(=O)=O)cc1 | inactive
7 | C[C@H]1CN([C@@H](C)CO)C(=O)c2c(c3ccccc3n2C)-c2ccccc2CO[C@@H]1CN(C)C(=O)Nc1ccc(-c2ccccc2)cc1 | inactive
8 | COc1ccc2c3c(n(C)c2c1)[C@@H](CO)N(C(=O)c1ccc(F)cc1)CC31CN(C(=O)Nc2ccc(F)cc2)C1 | inactive
9 | C[C@H]1CN([C@@H](C)CO)C(=O)Cc2cc(NC(=O)Nc3ccc(C(F)(F)F)cc3)ccc2O[C@@H]1CN(C)C(=O)Nc1ccc2c(c1)OCO2 | inactive
10 | COc1ccc(C#Cc2ccc3c(c2)O[C@@H](CN(C)S(=O)(=O)c2ccccc2F)[C@@H](C)CN([C@H](C)CO)S3(=O)=O)cc1 | inactive
